Measured values: PubChem BioAssay (NCI)
This is part of a sample that, as a whole, favours compounds with a hit. Of some 83,000 tested, about 20% had one in any assay.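 In brief: 96-well plates, 48 h treatment, single concentration, percent growth endpoint.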 Unmarked numbers belong to inactive results. The source made the active and inactive calls. How the source made its calls: active means growth percent below 10; inactive means the rest.

Key:
Assay in all cases: NCI-60 one-dose screen, 48 h (100 = growth as untreated, 0 = no growth, -100 = all killed)
Details in all cases: 10 µM
[1] = system: SK-MEL-2 melanoma
[2] = system: EKVX NSCLC
[3] = system: SN12C renal
[4] = system: UO-31 renal
[5] = system: TK-10 renal
[6] = system: ACHN renal
[7] = system: CAKI-1 renal
[8] = system: A498 renal
[9] = system: CCRF-CEM leukemia
[10] = system: MOLT-4 leukemia

Row | Compound | growth [1] | growth [2] | growth [3] | growth [4] | growth [5] | growth [6] | growth [7] | growth [8] | growth [9] | growth [10]
1 | CC(=O)c1ccc(Nc2nc(SC(C)C)nc(-c3ccccc3)c2C#N)cc1 | 111% | 39.7% | 10.9% | -53.6% (active) | 6.61% (active) | -56.9% (active) | 8.35% (active) | 94.7% | 97.5% | 82.9%
2 | [2H]C([2H])([2H])Oc1ccc2ncc(C#Cc3cncc(C(=O)Nc4ccc(CN5CCN(C)CC5)c(C(F)(F)F)c4)c3)n2n1 | -92.7% (active) | -60% (active) | -78.2% (active) | -85.2% (active) | -53.4% (active) | -88.9% (active) | -78.7% (active) | -50.6% (active) | 0.607% (active) | -13.6% (active)
3 | Cc1ccc(-c2cc(C(=O)N=Nc3c(O)[nH]c4ccc(Br)cc34)c3ccccc3n2)cc1 | 104% | 60.6% | 48.6% | 52.2% | 119% | 52.3% | 73.6% | 125% | 26.8% | 14.9%
4 | Cc1noc2c(Cc3ccccc3)nn(CC(=O)N/N=C/c3ccc(Br)cc3)c(=O)c12 | 106% | 65.8% | 8.51% (active) | -32.3% (active) | 17.8% | 6.21% (active) | 58.4% | -62.4% (active) | 96.8% | 93.9%
5 | CC(=O)c1ccc(Nc2nc(SCCC(C)C)nc(-c3ccc(F)cc3)c2C#N)cc1 | 117% | 52.7% | 22.7% | 24.7% | 6.32% (active) | -42.9% (active) | 16.2% | 15.6% | 86.9% | 76.9%
6 | O=c1c2ccccc2nc(COc2ccccc2)n1/N=C/c1ccc(N2CCCC2)cc1 | 104% | 88% | 88.7% | 69.8% | 99.5% | 92.3% | 91.5% | 109% | 78.2% | 78.1%
7 | CN1CCN(Cc2ccc(NC(=O)c3cncc(C#Cc4cnc5ccc(N[C@@H]6CCOC6)nn45)c3)cc2C(F)(F)F)CC1 | -94.3% (active) | -99.6% (active) | -98.6% (active) | -98.6% (active) | -82.2% (active) | -100% (active) | -98.1% (active) | -97.6% (active) | -4.84% (active) | -19% (active)
8 | COc1cc(C2CC(c3ccccc3)=Nc3c(N)nc(N)nc3N2)ccc1Oc1nc(Nc2ccc(F)cc2)nc(N(C)C)n1 (stereo not given) | 54.5% | 50.2% | 64.6% | 46.6% | 82.6% | 38.5% | 39.3% | 94.4% | 25.4% | 1.45% (active)
9 | COc1csc(/C=N/NC(=O)c2[nH]c3ccc(Br)cc3c2-c2ccccc2)c1 | 10.3% | 49.2% | 5.51% (active) | 36.7% | 32.8% | 19.1% | 9.49% (active) | 57.8% | -2.42% (active) | 1.69% (active)
10 | CC1CC(c2ccc(N(C)C)cc2)=NN1c1nc(O)c(C2=c3cc(Br)ccc3=NC2=O)s1 (stereo not given) | 98.9% | 61.9% | 106% | 78.3% | 94.4% | 92.2% | 101% | 103% | 29.8% | 70.5%
11 | CCOc1ccc(/C=N/NC(=O)Cn2nc(Cc3ccc([N+](=O)[O-])cc3)c3onc(C)c3c2=O)cc1 | 51.9% | 16.3% | 11.2% | -48.1% (active) | -12.2% (active) | -68% (active) | -9.88% (active) | 45.1% | 89.3% | 75.7%
12 | CN(CCO)c1oc(-c2ccccc2)nc1[P+](c1ccccc1)(c1ccccc1)c1ccccc1 | -33.8% (active) | 18.1% | -3.43% (active) | 74.3% | 24% | 56.3% | 59.7% | -7.19% (active) | 9.94% (active) | 13.4%
13 | NS(=O)(=O)c1ccc(NC(=O)CSc2ccc(-c3ccc(Cl)cc3)nn2)c(Br)c1 | 82.9% | 47.4% | 39.1% | 91% | 94.6% | 24.7% | 67% | 0.192% (active) | 83.7% | 90.6%
